Most compounds without a hit are left out; they make up all but 2.8% or so of the library.
PG9 binder = binds the HIV-1 gp120 antibody PG9; inhibition, % at 6.7 µM; 0.43% of 360,000 active; TR-FRET gp120-PG9 antibody binding; in the data active = inhibition above about 8.5%
proKLK7 act = proKLK7 (human) activation, primary screen | activation, % at 7 µM | purified proKLK7, EDANS-DABCYL substrate fluorescence; 100% is mature enzyme control, 0% vehicle | 0.9% of 370,000 active;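 active = activation above the mean of all tested compounds plus 3 SD, computed per campaign excluding outliers beyond control limits, cut at about 13% in these data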
JMJD2C inh = blocks human GASC-1 demethylase activity. Q9H3R0. GST-JMJD2C(1-420) H3K9me3 demethylation, DELFIA europium. inhibition, % at 2.35 µM. 0.069% of 330,000 active. AID 2099;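 active = more than half of a compound's replicate wells show inhibition beyond 50%, single wells judged on their own value; inconclusive = some, but no more than half, of replicates pass 50% inhibition; inactive = no replicate passes 50% inhibition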;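 note: signal counts dimethyl H3K9 product captured on neutravidin plate; 0% = median of DMSO wells and 100% = 0.3 times that DMSO median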
PP1 counter = blocks human PP1-alpha phosphatase, a PP5 counter-screen; P62136; purified PP1alpha, OMFP fluorescence; inhibition, % at 6.7 µM; 0.9% of 320,000 active; AID 2235;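 active = inhibition above the mean inhibition of all tested compounds plus 3 SD, computed separately for each screening campaign, cut at about 15% in these data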
PP5 primary = inhibitors of human protein phosphatase 5 (PP5); P53041; purified PP5c, OMFP substrate fluorescence; inhibition, % at 6.7 µM; 0.18% of 320,000 active; AID 1987;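 active = inhibition above the campaign's mean inhibition across all tested compounds plus 3 SD, cut at about 9.5% in these data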;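 note: 0% = DMSO only and 100% = 100 µM cantharidin control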
Rev-erbA mod = modulates human Rev-erb alpha binding to DNA; P20393; Rev-erbα–FITC-DNA binding, fluorescence polarization, 90 min; activity, % at 10 µM; 0.79% of 370,000 active; AID 1259318;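 active = activity above about 14%, limit read from the data; passing the limit was not always enough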;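 note: 0% = DMSO wells with 35 nM protein and 100% = DMSO wells with 750 nM protein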
Target sequence (P20393 whole entry, looked up): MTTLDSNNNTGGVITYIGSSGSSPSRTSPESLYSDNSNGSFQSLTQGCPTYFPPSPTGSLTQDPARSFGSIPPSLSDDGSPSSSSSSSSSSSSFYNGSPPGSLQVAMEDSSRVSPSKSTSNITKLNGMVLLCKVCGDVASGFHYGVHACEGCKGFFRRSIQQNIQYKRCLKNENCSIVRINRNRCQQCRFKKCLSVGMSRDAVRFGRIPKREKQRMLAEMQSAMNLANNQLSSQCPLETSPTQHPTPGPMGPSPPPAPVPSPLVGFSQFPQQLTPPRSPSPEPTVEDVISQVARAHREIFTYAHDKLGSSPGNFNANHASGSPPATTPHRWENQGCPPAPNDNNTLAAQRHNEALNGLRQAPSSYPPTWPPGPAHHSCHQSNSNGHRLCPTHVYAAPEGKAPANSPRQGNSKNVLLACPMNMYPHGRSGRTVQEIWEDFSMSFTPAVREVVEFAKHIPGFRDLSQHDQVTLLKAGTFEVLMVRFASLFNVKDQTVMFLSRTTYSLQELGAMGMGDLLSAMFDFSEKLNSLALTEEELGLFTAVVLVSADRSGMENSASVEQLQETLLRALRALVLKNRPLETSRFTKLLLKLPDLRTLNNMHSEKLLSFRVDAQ
PG9 bind confirm = PG9 antibody binding, confirmed; shares compounds with PG9 binder; TR-FRET PG9 antibody binding, biochemical; inhibition, % at 6.7 µM; 90% of 1,500 active; in the data active = inhibition above about 9%
PGV04 Ab binding = counter-screen for PG9 binders: binding control antibody PGV04. shares compounds with PG9 binder. 95% of 1,500 active. TR-FRET PGV04 antibody-gp120 binding, biochemical. inhibition, % at 6.7 µM; in the data active = inhibition above about 9.5%
PG9 bind DR = small molecules binding HIV-1 gp120 antibody PG9 | shares compounds with PG9 binder | IC50, µM | TR-FRET PG9 antibody-gp120 binding inhibition | 95 tested, under 10 active; in the data active = IC50 below about 10 µM
PGV04 DR counter = counter-screen for PG9 binders: binding to control antibody PGV04; shares compounds with PG9 binder; 20% of 95 active; TR-FRET binding to control antibody PGV04; IC50, µM
PG126 binding DR = binds control antibody PG126 in PG9 counter-screen; shares compounds with PG9 binder; TR-FRET binding to antibody PG126, counterscreen; IC50, µM; 20% of 95 active; AID 651939
* hit, by the source's call; i = inactive; ? = inconclusive; . = not tested or not shown; ! = not confirmed by another sample. Cut-off read from the data, not from the text of the source, unless noted: active = IC50 below about 9 µM; inactive = the rest.

SMILES	PG9 binder	proKLK7 act	JMJD2C inh	PP1 counter	PP5 primary	Rev-erbA mod	PG9 bind confirm	PGV04 Ab binding	others
COC(=O)c1cc2oc(C)cc2n1CC(=O)Nc1cc(C)cc(C)c1	9.2*	5	2	-1	3	-1	16*	26*
Cc1onc(-c2c(F)cccc2Cl)c1C(=O)Nc1nnc(C(F)(F)F)s1	24*	0	-2	-1	0	4	30*	42*
CN(CCNC(=O)c1cc2c(=O)n(C)c3ccccc3c2n1C)Cc1ccccc1	1	0	-6	2	0	-3	.	.
COC(=O)[C@]12C[C@H](CC(=O)NCc3cccc(C(F)(F)F)c3)C(=O)N(Cc3ccco3)C1=C[C@H](COCc1ccccc1)O[C@@H]2C	.	0	.	.	.	1	.	.
Cc1cccc(C)c1OCC(=O)NCC1CCCO1 (stereo not drawn)	-2	0	11	-1	-1	-3	.	.
Cc1cccn2c(=O)c3cc(C(=O)NC4CCCC4)c(=N)n(C4CCCCC4)c3nc12	-5	-7	-16	-8	-7	-3	.	.
Cc1ccc(-c2c(NC(=O)Nc3ccc(F)cc3)nc3ncccn23)cc1	.	2	.	.	.	6	.	.
COc1ccc(C(C(=O)NC2CCCC2)N2CCc3ccccc32)cc1 (stereo not drawn)	12*	0	-7	-2	-1	3	25*	34*
CCN(CC)c1ccc2cc(-c3nc4ccccc4n3C)c(=O)oc2c1	10*	-2	1	-5	3	11	11*	17*
CCCc1nnc(NC(=S)Nc2ccccc2)s1	11*	0	-1	-2	-2	13	10*	13*
CC1CCN(c2c3c(nc4ncnn24)CCCC3)CC1	.	1	.	.	.	7	.	.
CCOC(=O)C1CCN(C(=O)COC(=O)CNC(=O)c2sc3ccccc3c2Cl)CC1	10*	-1	10	-1	2	8	12*	16*
Cc1ccc(-c2nc3cccnc3s2)cc1NC(=O)c1ccco1	-1	0	-1	-4	5	-5	.	.
Cc1ccc(C)c(Cn2c(=O)n(CCC(=O)NCc3ccco3)c(=O)c3sccc32)c1	12*	1	-10	-3	2	1	13*	18*
COc1c(N2CCN(C(=S)Nc3ccc(F)cc3)C(C)C2)c(F)cc2c(=O)c(C(=O)O)cn(C3CC3)c12 (stereo not drawn)	0	0	0	-2	4	-5	.	.
CC1(C)Oc2ccc3ccc(=O)oc3c2C(N2CCCCC2)C1O (stereo not drawn)	11*	0	26	-2	3	-5	7	9.2*
C[C@H]1C(=O)N2[C@@H](C[C@]3(c4c[nH]c5ccccc45)c4ccccc4N(S(=O)(=O)c4ccccc4)[C@H]23)C(=O)N1C	.	.	.	.	.	-3	.	.
CC(=O)c1cccc(NC(=O)CNC(=O)c2sc3ccccc3c2Cl)c1	15*	-1	-19	11	-2	12	17*	41*
CCOC(=O)[C@]12CCCCC/C=C\1N(CCc1ccc(Cl)cc1)C(=O)[C@H]2CC(=O)NCc1cccc2ccccc12	.	0	.	.	.	10	.	.
CC(C)Cn1c(N)c(C(=O)NCC2CCCO2)c2nc3ccccc3nc21 (stereo not drawn)	0	-28	-6	2	5	1	.	.
COc1ccc(-c2cc(NC(=O)Cc3c[nH]c4ccccc34)ccc2Nc2cccnc2)cc1F	-1	0	.	.	.	2	.	.
COc1ccc(-c2nnc(SCc3nc4ccccc4c(=O)[nH]3)o2)cc1	8.9*	1	-1	-2	-1	7	12*	14*
N#CC(C#N)=C1NC(N)=C(C#N)C(c2ccccc2)=C1C#N	22*	2	-2	5	2	-5	21*	26*
CC(C)c1nnc(NC(=O)c2ccc3ccccc3c2)s1	11*	0	-2	3	1	8	18*	32*
CCOc1ccc(N(CC(=O)Nc2c(C)n(C)n(-c3ccccc3)c2=O)S(=O)(=O)c2cccs2)cc1	.	0	.	.	.	0	.	.
SMILES	PG9 binder	proKLK7 act	JMJD2C inh	PP1 counter	PP5 primary	Rev-erbA mod	PG9 bind confirm	PGV04 Ab binding	others
N#CC1=C(c2ccccc2)/C(=C/c2ccccc2)OC1=O	1	0	10	5	1	1	.	.
COc1ccccc1C(=O)Nc1ccc2c(C)cc(=O)oc2c1	17*	0	-10	-7	-7	4	20*	30*
COc1ccc(Cl)cc1C(=O)NNC(=O)c1n[nH]c2ccccc12	10*	0	5	-2	0	1	24*	31*
CC(OC(=O)/C=C/c1ccc2ccccc2n1)C(=O)NCc1ccccc1 (stereo not drawn)	15*	-1	-5	-4	0	11	11*	13*
OC(COCc1ccccc1)CN1CCN(Cc2ccc3c(c2)OCO3)CC1 (stereo not drawn)	-2	1	0	-2	1	-2	.	.
O=C(Nc1nc2c(Br)cc(Br)cc2c(=O)s1)C1CCC1	10*	0	-45	1	-2	2	18*	20*
Cn1c2ccccc2c2ncn(Cc3ccc(F)cc3)c(=O)c21	3	1	-4	3	3	1	.	.
CN1C=CC=C/C1=C1\SC(=S)N(c2ccccc2)C1=O	-4	0	-1	1	3	2	.	.
CCOc1ccc(Nc2nc3ccccc3c(=O)s2)cc1	17*	0	11	-5	-2	19	18*	20*
CCOC(=O)C1CCCN(c2nc3ccccc3nc2C(C#N)C(=O)OCCOC)C1 (stereo not drawn)	-1	1	0	3	3	2	.	.
NC(=O)NCCC1=CCCCC1	0	0	-1	1	2	6	.	.
Cc1ccc(NC(=O)C2CCN(S(=O)(=O)c3c(C)noc3/C=C/c3ccco3)CC2)nc1	0	0	-4	0	1	-2	.	.
COC(=O)[C@H]1[C@@H](O)[C@@]2(O)c3c(OC)cc(OC)cc3O[C@@]2(c2ccc(OC)cc2)[C@@H]1c1ccc(F)cc1	-1	0	.	.	.	1	.	.
Cc1ccc(-c2cc(C(=O)N(C)Cc3cnn(C)c3C)c3cc(Br)ccc3n2)cc1	21*	-1	-7	1	2	11	25*	30*

Bioassay records from PubChem BioAssay.
